# Data reported in the supplement of paper PMC9135407.
# Values joined by “and” are separate entries in the source; they are usually repeats but may differ in a detail not shown here. Equal values may be shown once. Where a name gives a salt, the structure may show the parent alone. The whole screen tested about 5,800 compounds, of which about 620 (11%) showed activity. Many of the other results were omitted from the sample, so actives are more common in it than they were. A number with no mark means an inactive call.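 How the source made its calls: active = score above a cut-off or among the top three wells of a plate; in these data no inactive exceeds 0.85.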
# Test system: primary human hepatic stellate cells (donor 1)
# Experiment: scaled lipid accumulation score (0 = DMSO-like, 1 = nortriptyline-like); higher = stronger HSC inactivation (lipid re-accumulation), active = hit call of the paper
# Conditions: 48 h
# [1] = library stock concentration: 1 mM
# [2] = library stock concentration: 10 mM
# [3] = library stock concentration: 2 mM
# [4] = library stock concentration: 3.33 mM
smiles,measurement,setting,value
"CCCCC/C=C\C/C=C\C/C=C\C/C=C\CCCC(=O)N(C)C [Arachidonoyl-N,N-dimethyl amide]",scaled lipid accumulation score,[1],0.01
CC(N)C(O)c1ccccc1 (configuration not stated) [Phenylpropanolamine],scaled lipid accumulation score,library stock concentration: 13.2 mM,≤ 0
CC(N)C(O)c1ccccc1 (configuration not stated) [Phenylpropanolamine hydrochloride],scaled lipid accumulation score,,≤ 0
same,scaled lipid accumulation score,library stock concentration: 10.7 mM,≤ -0.001
C=C[C@H]1CN2CC[C@H]1C[C@H]2[C@H](OC(=O)OCC)c1ccnc2ccc(OC)cc12 [Quinine ethyl carbonate],scaled lipid accumulation score,library stock concentration: 5 mM,≤ -0.001
same,scaled lipid accumulation score,[2],0.318
CN1C[C@H](C(=O)N[C@]2(C)O[C@@]3(O)[C@@H]4CCCN4C(=O)[C@H](Cc4ccccc4)N3C2=O)C[C@@H]2c3cccc4[nH]cc(c34)C[C@H]21 [Dihydroergotamine tartrate],scaled lipid accumulation score,,0.119
CN1C[C@H](C(=O)N[C@]2(C)O[C@@]3(O)[C@@H]4CCCN4C(=O)[C@H](Cc4ccccc4)N3C2=O)C[C@@H]2c3cccc4[nH]cc(c34)C[C@H]21.CS(=O)(=O)O [Dihydroergotamine methanesulfonate],scaled lipid accumulation score,[2],1.06 (active)
CN1C[C@H](C(=O)N[C@]2(C)O[C@@]3(O)[C@@H]4CCCN4C(=O)[C@H](Cc4ccccc4)N3C2=O)C[C@@H]2c3cccc4[nH]cc(c34)C[C@H]21 [Dihydroergotamine mesylate],scaled lipid accumulation score,library stock concentration: 2.9 mM,≤ 0
same,scaled lipid accumulation score,[2],0.16 and 0.216
CC(C)[C@@]1(NC(=O)[C@@H]2C[C@@H]3c4cccc5[nH]cc(c45)C[C@H]3N(C)C2)O[C@@]2(O)[C@@H]3CCCN3C(=O)[C@H](Cc3ccccc3)N2C1=O [Dihydroergocristine mesylate],scaled lipid accumulation score,,0.232
same,scaled lipid accumulation score,[2],0.54
FC(F)(F)c1cccc(C2=CCN(CCc3ccc4ccccc4c3)CC2)c1 [Xaliproden hydrochloride],scaled lipid accumulation score,[2],0.229
CC(N)Cc1cnc[nH]1 (configuration not stated),scaled lipid accumulation score,[2],0.028
CN1CC[C@]23CCCC[C@H]2[C@H]1Cc1ccc(O)cc13,scaled lipid accumulation score,library stock concentration: 9.9 mM,≤ 0
CC(=O)O[C@H]1C[C@@H]2CC[C@@H]3[C@H](CCC4(C)[C@H]3C[C@H]([N+]3(C)CCCCC3)[C@@H]4OC(C)=O)C2(C)C[C@@H]1[N+]1(C)CCCCC1 (some centres not stated) [Pancuronium Br],scaled lipid accumulation score,library stock concentration: 3.5 mM,≤ -0.006
Cc1n[nH]c2ccc(-c3cncc(OC[C@@H](N)Cc4c[nH]c5ccccc45)c3)cc12,scaled lipid accumulation score,library stock concentration: 400 uM,1 (active)
Cc1[nH]nc2ccc(-c3cncc(OC[C@@H](N)Cc4c[nH]c5ccccc45)c3)cc12,scaled lipid accumulation score,library stock concentration: 80 uM,0.308
same,scaled lipid accumulation score,[3],0.593
same,scaled lipid accumulation score,[2],0.427
CNC(Cc1c[nH]c2ccccc12)C(=O)O (configuration not stated) [Abrine (l)],scaled lipid accumulation score,[2],≤ 0
C[N+]1(C)C2CCC1CC(OC(=O)c1c[nH]c3ccccc13)C2 (configuration not stated) [3-Tropanylindole-3-carboxylate methiodide],scaled lipid accumulation score,[2],≤ 0
Cn1cc(C(=O)C(=O)N[C@H]2CN3CCC2CC3)c2ccccc21,scaled lipid accumulation score,[2],0.403
O=C(N[C@H]1CN2CCC1CC2)c1ccc(Cl)cc1,scaled lipid accumulation score,[2],≤ -0.001 and 0.156
c1ccc2c(c1)Sc1ccccc1N2CC1CN2CCC1CC2 (configuration not stated),scaled lipid accumulation score,[2],1.03 (active)
COc1cc2c(cc1OC)[C@@]13CCN4CC5=CCO[C@H]6CC(=O)N2[C@H]1[C@H]6[C@H]5C[C@H]43 [Brucine],scaled lipid accumulation score,library stock concentration: 5.1 mM,≤ 0
same,scaled lipid accumulation score,[2],≤ 0
O=c1c2ccccc2[se]n1-c1ccccc1 [Ebselen] [listing 1 of 3 here],scaled lipid accumulation score,[1],≤ 0
O=c1c2ccccc2[se]n1-c1ccccc1 [Ebselen] [listing 2 of 3 here],scaled lipid accumulation score,,0.867 (active)
O=c1c2ccccc2[se]n1-c1ccccc1 [Ebselen] [listing 3 of 3 here],scaled lipid accumulation score,library stock concentration: 18.2 mM,0.952 (active)
O=c1c2ccccc2[se]n1-c1ccccc1,scaled lipid accumulation score,[2],1.07 (active)
CNC1=Nc2ccc(Cl)cc2C(c2ccccc2)=[N+]([O-])C1,scaled lipid accumulation score,[2],0.036
CCCCC/C=C\C/C=C\C/C=C\C/C=C\CCCCOC(CO)CO [2-Arachidonyl Glycerol ether],scaled lipid accumulation score,[1],≤ 0
COc1ccc2cc(C(C#N)OC(=O)OCC3OC3c3ccccc3)ccc2c1 (configuration not stated) [Epoxy Fluor 7],scaled lipid accumulation score,[1],0.009
Cc1cc2c(C(C)C)c(O)c(O)c(C=O)c2c(O)c1-c1c(C)cc2c(C(C)C)c(O)c(O)c(C=O)c2c1O [listing 1 of 2 here],scaled lipid accumulation score,[4],≤ 0
same,scaled lipid accumulation score,[2],0.142
Cc1cc2c(C(C)C)c(O)c(O)c(C=O)c2c(O)c1-c1c(C)cc2c(C(C)C)c(O)c(O)c(C=O)c2c1O [Gossypol],scaled lipid accumulation score,,≤ 0
same,scaled lipid accumulation score,[4],0.016
same,scaled lipid accumulation score,[2],0.824 and 0.57
Cc1cc2c(C(C)C)c(O)c(O)c(C=O)c2c(O)c1-c1c(C)cc2c(C(C)C)c(O)c(O)c(C=O)c2c1O [listing 2 of 2 here],scaled lipid accumulation score,[2],0.999 (active)
CC(N)Cc1ccc(O)cc1 (configuration not stated) [Hydroxyamphetamine hydrobromide],scaled lipid accumulation score,[2],≤ 0
CC(C)=CCC[C@]1(C)C=Cc2c(O)c3c(c(CC=C(C)C)c2O1)O[C@]12C(=C[C@@H]4C[C@H]1C(C)(C)O[C@@]2(C/C=C(/C)C(=O)O)C4=O)C3=O [Gambogic acid],scaled lipid accumulation score,[2],0.672
CCCCCCC(C)(C)c1cc(OC)c2c(c1)OC(C)(C)[C@@H]1CC=C(C)C[C@@H]21,scaled lipid accumulation score,[1],≤ 0
O=C1CSC(c2ccccc2Cl)c2cc(Cl)ccc2N1 (configuration not stated),scaled lipid accumulation score,[2],≤ -0.006
same,scaled lipid accumulation score,library stock concentration: 15.4 mM,0.158
CC[C@@]1([C@H]2O[C@H]([C@H]3O[C@@](O)(CO)[C@H](C)C[C@@H]3C)C[C@H]2C)CC[C@H]([C@@]2(C)CC[C@]3(C[C@H](O)[C@@H](C)[C@@H]([C@H](C)[C@H](OC)[C@@H](C)C(=O)O)O3)O2)O1 [Monensin sodium],scaled lipid accumulation score,library stock concentration: 7.2 mM,0.508
CC[C@@]1([C@@H]2O[C@@H]([C@H]3O[C@@](O)(CO)[C@H](C)C[C@@H]3C)C[C@@H]2C)CC[C@H]([C@]2(C)CC[C@]3(C[C@H](O)[C@@H](C)[C@@H]([C@@H](C)[C@@H](OC)[C@H](C)C(=O)O)O3)O2)O1 [Monensin sodium salt],scaled lipid accumulation score,,0.541
C=C1[C@H]2C[C@@]3([C@@H]1O)[C@@H](C[C@@H]2O)[C@]12[C@@H]4C[C@H]3[C@H]1N(CC)C[C@]4(C)CC[C@@H]2O [Napelline],scaled lipid accumulation score,,≤ 0
NCCC(O)C(=O)NC1CC(N)C(OC2OC(CN)C(O)[C@H](O)[C@@H]2N)[C@H](OC2O[C@H](CO)[C@@H](O)[C@@H]2O)[C@@H]1O (some centres not stated) [Butirosin disulfate salt],scaled lipid accumulation score,,0.015
COc1ccc(/C=C\c2cc(OC)cc(OC)c2)cc1 [cis-trismethoxy Resveratrol],scaled lipid accumulation score,[1],0.097
N[C@]1(C(=O)O)CC[C@H](C(=O)O)C1,scaled lipid accumulation score,[2],0.035
C[C@@H]1O[C@@H](O[C@H]2C[C@@H](O)[C@]3(CO)[C@H]4[C@H](O)C[C@]5(C)[C@@H](C6=CC(=O)OC6)CC[C@]5(O)[C@@H]4CC[C@]3(O)C2)[C@H](O)[C@H](O)[C@H]1O.O.O.O.O.O.O.O.O [Strophantine octahydrate],scaled lipid accumulation score,,1.02 (active)
C[C@H]1O[C@@H](O[C@@H]2C[C@H](O)[C@]3(CO)[C@H]4[C@H](O)C[C@]5(C)[C@H](C6=CC(=O)OC6)CC[C@]5(O)[C@@H]4CC[C@]3(O)C2)[C@@H](O)[C@H](O)[C@H]1O.O.O.O.O.O.O.O.O [Ouabain],scaled lipid accumulation score,[4],1.05 (active)
same,scaled lipid accumulation score,[2],1.06 (active)
CCCCC/C=C\C/C=C\C/C=C\C/C=C\CCCC(=O)Nc1ccc2c(C)cc(=O)oc2c1 [AMC Arachidonoyl Amide],scaled lipid accumulation score,[1],0.06
C/C=C1\C[C@@H](C)[C@](O)(CO)C(=O)OCC2=CCN3CC[C@@H](OC1=O)[C@@H]23 [Retrorsine],scaled lipid accumulation score,,≤ 0
COc1c(C[C@@H](C)OC(=O)Oc2ccc(O)cc2)c2c3c(C[C@@H](C)OC(=O)c4ccccc4)c(OC)c(=O)c4c(O)cc(OC)c(c5c(OC)cc(O)c(c1=O)c52)c43 [Calphostin C],scaled lipid accumulation score,library stock concentration: 600 uM,0.094
C=C[C@]12CN(C)[C@@H]3[C@H]4CO[C@H](C[C@H]41)[C@]1(C(=O)Nc4ccccc41)[C@@H]32 [Gelsemine],scaled lipid accumulation score,,≤ 0
C=CCc1ccccc1OCC(O)CNC1(C)CCC(C(C)(C)NC(=O)CBr)CC1 (configuration not stated) [Bromoacetyl alprenolol menthane],scaled lipid accumulation score,[2],≤ 0
CO[C@@H]1C[C@@H](C[C@H]2CC[C@H](C)[C@H]([C@@H](C)C(=O)O)O2)O[C@]2(O[C@](C)([C@H]3CC[C@@](C)([C@@H]4O[C@@H]([C@H]5O[C@@](O)(CO)[C@H](C)C[C@@H]5C)C[C@@H]4C)O3)C[C@H]2C)[C@@H]1C [Nigericin],scaled lipid accumulation score,library stock concentration: 6.9 mM,0.535
CO[C@H]1CC[C@@H](O[C@H]2C[C@H]([C@]3(C)CC[C@]4(C[C@H](O)[C@@H](C)[C@@H]([C@@H](C)/C=C(\C)C(=O)[C@H](C)C[C@H](C)C(=O)O)O4)O3)O[C@]3(O[C@@H]([C@H]4O[C@@](O)(CO)[C@H](C)C[C@@H]4C)C[C@@H]3C)[C@@H]2C)O[C@@H]1C [Nanchangmycin],scaled lipid accumulation score,[4],1.27 (active)
same,scaled lipid accumulation score,[2],0.663
NC(Cc1cc(O)c(O)cc1O)C(=O)O (racemic) [6-Hydroxy-DL-DOPA],scaled lipid accumulation score,[2],≤ -0.07
CC(=O)O[C@H]1C[C@H](O[C@H]2[C@@H](O)C[C@H](O[C@H]3[C@@H](O)C[C@H](O[C@H]4CC[C@@]5(C)[C@H](CC[C@@H]6[C@@H]5C[C@@H](O)[C@]5(C)[C@@H](C7=CC(=O)OC7)CC[C@]65O)C4)O[C@@H]3C)O[C@@H]2C)O[C@H](C)[C@H]1O[C@@H]1O[C@H](CO)[C@@H](O)[C@H](O)[C@H]1O [Lanatoside C],scaled lipid accumulation score,,1.08 (active)
CO[C@H]1[C@H](O)[C@@H](O[C@H]2CC[C@]3(C=O)C4CC[C@]5(C)[C@@H](C6=CC(=O)OC6)CC[C@]5(O)C4CC[C@@H]3C2)O[C@@H](C)[C@@H]1O (some centres not stated) [Peruvoside],scaled lipid accumulation score,[2],0.873 (active)
C[C@]12CC[C@@H](O)C[C@H]1CC[C@@H]1[C@@H]2CC[C@]2(C)C(=O)CC[C@@H]12 [3-alpha-Hydroxy-5-beta-androstan-17-one],scaled lipid accumulation score,,≤ 0
CC(=O)O[C@H]1C[C@H](O[C@H]2[C@@H](O)C[C@H](O[C@H]3[C@@H](O)C[C@H](O[C@H]4CC[C@@]5(C)[C@H](CC[C@@H]6[C@@H]5C[C@@H](O)[C@]5(C)[C@@H](C7=CC(=O)OC7)CC[C@]65O)C4)O[C@@H]3C)O[C@@H]2C)O[C@H](C)[C@H]1O[C@@H]1O[C@H](CO)[C@@H](O)[C@H](O)[C@H]1O [Lanatoside c],scaled lipid accumulation score,[3],0.894 (active)
same,scaled lipid accumulation score,[2],0.892 (active)
C[C@@H]1O[C@@H](O[C@H]2CC[C@]3(C=O)[C@H]4CC[C@]5(C)[C@@H](C6=CC(=O)OC6)CC[C@]5(O)[C@@H]4CC[C@]3(O)C2)[C@H](O)[C@H](O)[C@H]1O [Convallatoxin],scaled lipid accumulation score,[2],0.656
CC(=O)[C@H]1CC[C@H]2[C@@H]3CC[C@H]4C[C@H](O)CC[C@]4(C)[C@H]3CC[C@]12C [5alpha-Pregnan-3alpha-ol-20-one],scaled lipid accumulation score,[2],≤ 0
C[C@]12CC[C@H](O)C[C@@H]1CC[C@@H]1[C@@H]2CC[C@]2(C)C(=O)CC[C@@H]12 [Epiandrosterone],scaled lipid accumulation score,,0.082
same,scaled lipid accumulation score,[4],≤ 0
same,scaled lipid accumulation score,[2],≤ 0
C[C@H]1CC[C@]2(NC1)O[C@H]1C[C@H]3[C@@H]4CC[C@H]5C[C@@H](O[C@@H]6O[C@H](CO)[C@H](O[C@@H]7O[C@H](CO)[C@@H](O)[C@H](O[C@@H]8OC[C@@H](O)[C@H](O)[C@H]8O)[C@H]7O[C@@H]7O[C@H](CO)[C@@H](O)[C@H](O)[C@H]7O)[C@H](O)[C@H]6O)CC[C@]5(C)[C@H]4CC[C@]3(C)[C@H]1[C@@H]2C [Tomatine],scaled lipid accumulation score,,0.319
C[C@]12CC[C@H](O)C[C@H]1CC[C@@H]1[C@@H]2C[C@@H](O)[C@]2(C)[C@@H](C3=CC(=O)OC3)CC[C@]12O [Digoxigenin],scaled lipid accumulation score,,0.991 (active)
C[C@]12CC[C@H](O)C[C@H]1CC[C@@H]1[C@@H]2CC[C@]2(C)[C@@H](C3=CC(=O)OC3)CC[C@]12O [Digitoxigenin],scaled lipid accumulation score,,0.936 (active)
C[C@]12CC[C@@H](O)C[C@@H]1CC[C@@H]1[C@@H]2CC[C@]2(C)C(=O)CC[C@@H]12 [Androsterone],scaled lipid accumulation score,,0.083
